Assay outcomes: PubChem BioAssay, several laboratories
PostGolgi yeast: growth inhibition of a yeast mutant, post-Golgi transport screen. AID 739. hit rate 0.9% among 98,000. inhibition, % at 10 µM. post-Golgi transport phenotypic cell assay;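 also: yeast cells grown in 1536-well plates; yeast grown about 18 h at 30C before absorbance read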
PLAP act: activates human placental alkaline phosphatase. P05187. purified PLAP enzyme, luminescent substrate read-out; active compounds read high. activation fold at 20 µM. hit rate 1.2% among 96,000. AID 696; in the data active = activation fold above about 2
Target sequence (P05187 whole entry, looked up): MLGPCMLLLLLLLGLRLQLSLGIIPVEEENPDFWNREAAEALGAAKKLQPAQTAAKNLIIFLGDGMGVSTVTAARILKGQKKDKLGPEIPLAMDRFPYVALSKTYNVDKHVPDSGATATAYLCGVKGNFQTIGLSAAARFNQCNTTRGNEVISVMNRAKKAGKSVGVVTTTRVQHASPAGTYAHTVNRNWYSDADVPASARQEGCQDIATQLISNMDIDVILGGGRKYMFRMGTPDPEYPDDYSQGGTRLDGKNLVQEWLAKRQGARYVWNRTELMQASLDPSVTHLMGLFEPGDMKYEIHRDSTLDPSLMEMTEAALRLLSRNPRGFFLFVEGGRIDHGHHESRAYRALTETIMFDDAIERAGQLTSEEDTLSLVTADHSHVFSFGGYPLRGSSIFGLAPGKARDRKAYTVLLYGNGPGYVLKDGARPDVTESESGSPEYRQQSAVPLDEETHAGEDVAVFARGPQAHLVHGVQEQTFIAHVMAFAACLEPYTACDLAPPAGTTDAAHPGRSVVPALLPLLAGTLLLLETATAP
hDAT+cocaine: human DAT dopamine uptake with cocaine, either direction; B-score at 10 µM; hit rate 1.3% among 110,000; LLC-PK1 hDAT cells, [14C]-dopamine uptake with cocaine IC80; actives deviate in either direction; Q01959; AID 449768;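 active = Z score or B-score, a plate-position-corrected score, falls beyond the plate's 99.7% confidence bounds, in either direction; inactive = both scores lie inside the 99.7% bounds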;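 also: scored against the spread of the other compound wells on the same plate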
Cav3 T inh: blocks human Cav3.2 T-type calcium channel. O95180. Cav3.2-expressing cells, Fluo-4 calcium fluorescence FDSS; active compounds read low. B-score at 10 µM. hit rate 4% among 100,000;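 active = single-dose well whose peak fluorescence ratio is a statistical outlier from its plate by either plate-standardised score or position-corrected B-score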
PostGolgi ctrl: inhibits growth of the yeast control strain. efflux-deficient yeast background strain, growth absorbance A615, 16 h. inhibition, % at 10 µM. hit rate 5% among 98,000. AID 738
An asterisk follows results filed as active; . = not tested or not shown. Hits are enriched below; roughly 9.6% of the tested compounds scored in any of these assays. Rule as the data show it, unless noted: active = inhibition above about 30%; inactive = the rest.

SMILES	PostGolgi yeast	PLAP act	hDAT+cocaine	Cav3 T inh	PostGolgi ctrl
Cc1cc(-c2cc(-c3ccccc3)on2)nc(NCC2CC2)n1	.	.	-0.032	2.2	.
CCn1c(SCC(N)=O)nc2c(c1=O)C1(CCCC1)Cc1ccccc1-2	-10	1.1	-0.38	-0.27	50*
CSc1ccccc1C(=O)Nc1cccc(C)c1	-3	0.9	1.1	-0.66	16
COCC(=O)N/N=C/c1ccc(Sc2nc3ccccc3s2)o1	-4	1.3	.	-3.6	3
Cc1ccc(NCc2nnc(SCC(=O)N(Cc3ccccc3)C(C)(C)C)o2)c(C)c1	-12	1.4	0.31	-4	19
CCC(=O)N1CCN(c2cc(C)ccc2C)CC1	11	1.4	-0.61	1.1	19
CCC(C(=O)O/N=C(\N)c1ccccc1)c1ccccc1 (stereo not given)	3	0.9	0.24	-3.6*	7
C=CCN(c1ccc(C(=O)NC(C)C)cc1)S(C)(=O)=O	15	1.3	-0.67	-0.33	-1
COc1cccc(CNc2nc3ccccc3n2CCN2CCCCC2)c1	20	1.7	1.1	1.3	6
C(=N\Nc1nc2ccccc2s1)/c1cccs1	-7	1.5	0.8	0.12	31*
CCN(CCCNC(=O)c1c(C)cc(=O)oc1C)c1ccccc1	-3	1.7	-0.61	0.015	25
CC(/C=C/c1cccs1)=C\C(=O)O	-9	1.1	-0.31	-0.37	32*
Cc1cc(C)c2nc(N3CCCC(C(=O)N4CCN(c5ncccn5)CC4)C3)sc2c1 (stereo not given)	-2	1.5	0.03	-2.3	67*
CCS(=O)(=O)N1CCN(C(=O)c2cc(OC)cc(OC)c2)CC1	2	0.9	1.2	1.1	31*
CCSc1nnc(-c2sc3nnc(-c4ccccc4)c(-c4ccccc4)c3c2N)o1	-4	1.1	1.6*	-5.6*	14
CC(C)OCC(O)CN1CCNCC1 (stereo not given)	-4	0.8	-0.13	-0.55	7
COc1ccccc1NC(=O)CN1CCN(CC(=O)Nc2ccc3c(c2)OCCO3)CC1	-5	0.8	3.1*	1.2	4
CC(C)=CCc1c(O)c(CC=C(C)C)c2c(c1O)-c1cc(O)c(O)cc1CC2	.	.	2.3	-0.44	.
COc1cc(C=O)c(Br)cc1OCc1ccc(C)cc1	1	1.1	0.039	-1.1	48*
O=C1C2C(c3ccccc3)C=CC(c3ccccc3)C2C(=O)N1CCCO (stereo not given)	18	1.7	-0.041	-1.4	5
COc1ccc(NC(=O)C2CCN(c3nc(C)cc(C)n3)CC2)cc1	.	.	0.39	0.4	.
O=C1c2ccccc2C(=O)N1CCSc1nnc(-c2ccco2)n1Cc1ccccc1	3	1.2	0.56	-1.8	37*
CC1CCCCN1c1cc(C#N)c(C#N)cc1[N+](=O)[O-] (stereo not given)	-1	0.9	0.011	0.21	43*
